Screening results from PubChem.
The list is not random: actives were taken first. Their share in the collection is about 9.3%.
VACV mCherry inh: qHTS for Stage-Specific Inhibitors of Vaccinia Orthopoxvirus: mCherry Reporter Primary qHTS. actives 0.63% (n = 310,000). Potency, µM (doses to about 36.5 µM), actives largely listed as inhibitors. Vaccinia virus mCherry reporter infection, fluorescence; calls by dose curve; tested in A549 cells; also: nearly all actives have a fitted effect of over 35% in size
Sm TGR inh: qHTS Assay for the Inhibitors of Schistosoma Mansoni Peroxiredoxins; AID 485364, 2010; actives 3% (n = 360,000); Potency, µM (titrated, usually from 114 µM), hits mostly inhibitors; Schistosoma mansoni thioredoxin glutathione reductase (TGR), Q962Y6; purified TGR, DTNB reduction, TNB absorbance 405 nm; also: nearly all actives have a fitted effect of over 60% in size
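Kinetic colorimetric format: TGR-catalysed, NADPH-driven DTNB reduction monitored via TNB absorbance. Enzyme dispensed at 20 nM; compound exposure 15 min at room temperature before reaction start.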
HCMV antiviral: qHTS Assay for inhibitors of the human cytomegalovirus (HCMV); activity change, negative = inhibition, % at 57.5 µM; HFF cells, HCMV-luciferase reporter, 72 h; active compounds read low; actives 4.5% (n = 410,000); in the data active = activity change below about -60%; inconclusive = no clear call, values can overlap the other calls; inactive = above about -39%
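Cell-based, HFFs, 1000 cells/well, 16 h 37C; cpds in DMSO + HCMV-luc, MOI 1 PFU/cell; 72 h 37C; OneGlo luminescence after 5 min RT; norm. to buffer vs Salinomycin 10uM.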
HCV inh: qHTS Assay for Inhibitors of Hepatitis C Virus (HCV); Huh7.5.1 HCVcc-Cre infection, luciferase reporter, 44 h; Potency, µM (highest dose often 41.8 µM), usual class: inhibitors; actives 3.4% (n = 340,000); AID 651820, 2012
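1,000 cells/well; 4 h culture; + compound; + HCVcc-Cre (~0.5 moi); 44 h; luciferase substrate, RT 15 min; read 15 sec.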
FMDV inh: High Throughput Screening for Foot and Mouth Disease Virus Antivirals; Potency, µM (series often up to 57.9 µM), hits mostly inhibitors; actives 1.2% (n = 410,000); FMDV antiviral cell-based qHTS; calls by dose curve; tested in HEK293T cells; also: read-out not given here; nearly all actives have a fitted effect of over 45% in size
VACV Venus inh: qHTS for Stage-Specific Inhibitors of Vaccinia Orthopoxvirus: Venus Reporter Primary qHTS; Potency, µM (doses to about 36.5 µM), usual class: inhibitors; AID 720580, 2013; actives 0.46% (n = 330,000); Vaccinia virus Venus reporter expression, fluorescence; calls by dose curve; tested in A549 cells; also: nearly all actives have a fitted effect of over 30% in size
A number is an active result; – = inactive; ? = inconclusive; · = no result given; ! = not confirmed by another sample; [ ] = remark or other dose. Unless noted, calls follow the shape of the dose curve; as a rule, active = well fitted curve in the direction sought with a large enough effect; inconclusive = small, poorly fitted or top-dose-only effect, or another doubt; inactive = no such curve, though single readings can be large; an effect the other way counts as inactive or inconclusive.

SMILES	VACV mCherry inh	Sm TGR inh	HCMV antiviral	HCV inh	FMDV inh	VACV Venus inh
CN(C)c1nc(N)nc(/C(C#N)=C/C2CC3C=CC2C3)n1 (stereo unspecified)	–	40µM	–	–	–	–
O=C(CN1C(=O)CC(c2ccc(F)cc2)=Nc2ccccc21)NCc1ccccc1Cl	–	–	-64	·	–	–
CC(=O)Nc1ccc(OS(=O)(=O)c2ccc([N+](=O)[O-])cc2)cc1	·	–	-62	–	–	·
Cc1ccc(N2CC(C(=O)Nc3cc(C)on3)CC2=O)c(C)c1 (stereo unspecified)	–	–	–	–	–	–
CCC1Oc2ccccc2N(Cc2ccccc2C)C1=O (stereo unspecified)	·	–	–	–	–	·
O=S(=O)(c1ccccc1)[C@@]1(c2ccc(Br)cc2)C[C@@H]2ON=C(c3cccc(Br)c3)[C@@H]2C1	–	–	–	–	–	–
COC(=O)c1ccc(CC(=O)c2ccc(O)cc2O)o1	·	?	·	–	–	–
COC(=O)c1cc(OC)cc(O)c1C(=O)c1c(O)cc(C)cc1O	–	?	–	–	–	–
c1ccc2c(c1)nc(Nc1ccc3c(c1)OCO3)c1nnnn12	·	–	-78	–	–	–
O=C(O)c1csc(-n2nc(-c3ccccc3)cc2C(F)(F)F)n1	·	·	–	–	–	·
CCC1(CC)Cc2ccccc2C2=C(C(=O)N3CCCCC3)C(=O)C(=O)N21	–	–	–	–	–	–
CCOC(=O)c1[nH]c2ccc(OC)cc2c1NC(=S)N1CCN(c2ccccc2OC)CC1	?	–	–	?	–	–
Cc1ccc(S(=O)(=O)CCC(=O)N2CCN(c3nc4c(C)c(Cl)ccc4s3)CC2)cc1	–	–	–	·	?	–
O=c1c2ccccc2nc(CSc2nnnn2-c2ccccc2)n1-c1ccccc1Cl	–	–	?	?	–	–
COc1ccccc1CC(=O)Nc1ccc(C(=O)N2CCCCC2)cc1	–	–	–	·	–	–
Cc1c(Cl)cccc1NC(=O)CSc1nnc(C)n1CC1CCCO1 (stereo unspecified)	–	–	–	–	–	–
CCOc1cccc(C(=O)N2CCCN(C)CC2)c1	·	–	–	–	–	·
CCOC(=O)c1c(C)[nH]c(C(=O)COC(=O)CNS(=O)(=O)c2ccc(C)cc2)c1C	–	–	–	–	–	–
Cc1ccc2cc(/C=C(\C#N)C(N)=O)c(N3CCCCC3)nc2c1	·	–	–	14.1µM	–	·
O=C(COc1ccc2ccc(=O)oc2c1)Nc1cccc(S(=O)(=O)N2CCCCC2)c1	–	–	–	?	14.1µM	–
O=C(/C=C/c1ccco1)NCc1ccc(F)cc1	–	3.2µM	–	–	–	–
O=C(Cn1c(-c2cccs2)cc2cc(F)ccc21)NCCCN1CCN(c2ccccc2F)CC1	–	–	?	·	–	–
O=C(Cc1cccc2ccccc12)N1CC[C@@]2(O)CCCC[C@H]2C1	–	–	–	–	–	–
N#CCCN(C(=O)COC(=O)COc1ccc(Cl)cc1)c1ccccc1	–	–	–	–	–	–
CC(=O)Nc1ccc(OCCOc2ccc([N+](=O)[O-])cc2)cc1	–	–	-72	–	–	–
SMILES	VACV mCherry inh	Sm TGR inh	HCMV antiviral	HCV inh	FMDV inh	VACV Venus inh
O=C(Cn1c(=O)c2cccn2c2ccc(F)cc21)NCCCN1CCN(c2ccccc2F)CC1	–	–	–	?	–	–
O=C(CCNc1ccc(F)cc1)c1cc2ccccc2o1	?	0.32µM	–	?	–	–
CC(C)C(NC(=O)C1CCCCC1)C(=O)NC1CCCC(C)C1C (stereo unspecified)	–	–	·	–	–	–
O=C1Cc2cc(NS(=O)(=O)c3ccc([N+](=O)[O-])cc3)cc3c2N1CCC3	10µM	–	–	–[8.37 µM]	–	?
Oc1ccc2ccccc2c1CN1CC2CCC(CC2)C1	–	·	–	–	–	–
COc1ccccc1C(=O)NCC(=O)OCC(=O)c1ccc(Cl)s1	–	–	–	–	–	–
Cn1ccc(C(=O)OCC(=O)Nc2ccccc2Cl)n1	?	–	–	3.2µM	–	–
CCOCCn1c(CN2CCN(c3cccc(Cl)c3)CC2)nc2c1c(=O)n(C)c(=O)n2C	–	–	–	16µM	?	–
COc1ccc(-c2nc3ccc(Cl)cn3c2Cc2cccc(Cl)c2)cc1OC	–	·	–	·	–	–
COc1ccccc1N=Nc1nc(-c2ccccc2)c(-c2ccccc2)[nH]1	–	–	–	11µM	–	–
COC(=O)[C@@H](Cc1c[nH]c2ccccc12)NC(=O)c1ccc2c(c1)OCO2	·	–	-105	–	–	·
CCOC(=O)c1cc(-c2ccncc2)nc2c1c(C)nn2-c1ccccn1	–	–	–	7.9µM	?	?
CN(C)c1ncnc2c1ccn2C1OC(CO)C(O)C1O (stereo unspecified)	?	·	-98	?	–	?
O=C(COc1ccc(Cc2ccccc2)cc1)c1ccc(F)cc1	–	–	–	–	–	–
O=C(NN=C1c2ccccc2-c2ccccc21)c1ccccc1	·	?	–	?	–	·
Cc1cccc(NC(=O)NC2CCCCCCC2)c1	·	–	–	–	–	·
Cc1ccc(CCC(=O)Nc2ncc(Cc3cccc(Cl)c3Cl)s2)o1	?	–	-64	?	–	?
COc1ccccc1/C=C/C1NC(=O)NC(C)=C1C(=O)OC(C)C (stereo unspecified)	–	–	–	?	–	–
Cc1[nH]c2ccc(C(=O)Nc3ccncc3)cc2c1C	·	–	-63	11µM	–	·
CC(C)c1ccc(CNCc2ccccc2)cc1	–	–	?	–	·	–
C[C@H](CO)N1C[C@H](C)[C@@H](CN(C)C(=O)Nc2ccc3c(c2)OCO3)Oc2c(NC(=O)Nc3ccc(C(F)(F)F)cc3)cccc2C1=O	–	·	–	?	–	?
COc1ccccc1Nc1nc2ccc(C)cc2n2cnnc12	·	–	–	6.31µM	–	·
O=C(/C=C/c1cccc([N+](=O)[O-])c1)Nc1cc(C(=O)O)cc(C(=O)O)c1	–	–	–	–	–	–
O=C(Cc1ccsc1-c1ccccc1)NO	·	–	–	10µM	–	–
COc1ccc([N+](=O)[O-])cc1NCc1ccccc1	?	–	–	6.3µM	–	–
CC(SC(=S)N1CCCC1)C(=O)O (stereo unspecified)	–	–	–	–	–	–
CN1CCN(c2ccc(-c3cccc(NC(=O)COc4ccc(Cl)cc4)c3)nn2)CC1	–	–	–	?	–	–
